The nature of test [1]: Quantitative High-Throughput drug screen in 47 multiple myeloma cell lines against the NCATS MIPE library collection: KMS12BM_JCRB cell viability assay (AID 1918971). Further: nearly all actives have a fitted effect of over 35% in size. Summed up:
(§1)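 Luminescent ATP measurement with CellTiter-Glo gives viability, scaled between DMSO-only wells (100%) and media-only wells (0%). Cells, 500 per well, faced library compounds for 48 hours at 37C.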

The nature of test [2]: Quantitative High-Throughput drug screen in 47 multiple myeloma cell lines against the NCATS MIPE library collection: KMS12PE_JCRB cell viability assay (AID 1918972). Further: nearly all actives have a fitted effect of over 30% in size. Summed up:
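qHTS of the MIPE 4.0 collection: 500 myeloma cells/well, 48 h drug exposure at 37C in 5% CO2, then CellTiter-Glo for 5 min at room temperature before luminescence reading.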

A short description of test [3]: Quantitative High-Throughput drug screen in 47 multiple myeloma cell lines against the NCATS MIPE library collection: KMS20_JCRB cell viability assay (AID 1918973). Further: nearly all actives have a fitted effect of over 45% in size. Summed up: (§2)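 Viability readout: CellTiter-Glo luminescence following 5 min room-temperature incubation with reagent. Prior exposure: 48 h, 37C, humidified 5% CO2, 500 cells per well.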
The nature of test [4]: Quantitative High-Throughput drug screen in 47 multiple myeloma cell lines against the NCATS MIPE library collection: OCIMY1_PLB cell viability assay (AID 1918979). Further: nearly all actives have a fitted effect of over 35% in size. Summed up:
(§3)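 Viability after 48 h drug exposure was measured as ATP-dependent luminescence. Cells, 500 per well, sat at 37 °C under 5% CO2; DMSO wells set 100%, media-only wells 0%.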

Test [5] is described as follows: Quantitative High-Throughput drug screen in 47 multiple myeloma cell lines against the NCATS MIPE library collection: MM1S_ATCC cell viability assay (AID 1918980). Further: nearly all actives have a fitted effect of over 45% in size. Summed up:
as §3

Test [6] can be described thus: Quantitative High-Throughput drug screen in 47 multiple myeloma cell lines against the NCATS MIPE library collection: MM1R_ATCC cell viability assay (AID 1918981). Further: nearly all actives have a fitted effect of over 35% in size. In a few lines:
as §3

Test [7] is described as follows: Quantitative High-Throughput drug screen in 47 multiple myeloma cell lines against the NCATS MIPE library collection: LP1_DSMZ cell viability assay (AID 1918982). Further: nearly all actives have a fitted effect of over 35% in size. In a few lines:
as §3

Test [8] is described as follows: Quantitative High-Throughput drug screen in 47 multiple myeloma cell lines against the NCATS MIPE library collection: L363_DSMZ cell viability assay (AID 1918984). Further: nearly all actives have a fitted effect of over 40% in size. Summed up: as §3
Test [9] can be described thus: Quantitative High-Throughput drug screen in 47 multiple myeloma cell lines against the NCATS MIPE library collection: KMS34_JCRB cell viability assay (AID 1918985). Further: nearly all actives have a fitted effect of over 40% in size. Summed up:
as §3

Test [10] in a line: Quantitative High-Throughput drug screen in 47 multiple myeloma cell lines against the NCATS MIPE library collection: OCIMY5_PLB cell viability assay (AID 1918988). Further: nearly all actives have a fitted effect of over 65% in size. In a few lines: as §3
Test [11] is described as follows: Quantitative High-Throughput drug screen in 47 multiple myeloma cell lines against the NCATS MIPE library collection: OPM1_PLB cell viability assay (AID 1918989). Further: nearly all actives have a fitted effect of over 40% in size. In a few lines:
as §3

Test [12] can be described thus: Quantitative High-Throughput drug screen in 47 multiple myeloma cell lines against the NCATS MIPE library collection: U266_ATCC cell viability assay (AID 1919864). Further: nearly all actives have a fitted effect of over 35% in size. Summed up:
as §3

Test [13] is described as follows: Quantitative High-Throughput drug screen in 47 multiple myeloma cell lines against the NCATS MIPE library collection: MMM1_PLB cell viability assay (AID 1918976). Further: nearly all actives have a fitted effect of over 35% in size. Summed up:
as §3

Test [14] can be described thus: Quantitative High-Throughput drug screen in 47 multiple myeloma cell lines against the NCATS MIPE library collection: NCIH929_DSMZ cell viability assay (AID 1918978). Further: nearly all actives have a fitted effect of over 35% in size. Summed up: as §3
A short description of test [15]: Quantitative High-Throughput drug screen in 47 multiple myeloma cell lines against the NCATS MIPE library collection: KMS26_JCRB cell viability assay (AID 1918975). Further: nearly all actives have a fitted effect of over 45% in size. Summed up:
as §1

The nature of test [16]: Quantitative High-Throughput drug screen in 47 multiple myeloma cell lines against the NCATS MIPE library collection: MOLP8_DSMZ cell viability assay (AID 1918977). Further: nearly all actives have a fitted effect of over 45% in size. Summed up:
as §3

Test [17] can be described thus: Quantitative High-Throughput drug screen in 47 multiple myeloma cell lines against the NCATS MIPE library collection: SKMM1_PLB cell viability assay (AID 1919863). Further: nearly all actives have a fitted effect of over 35% in size. As to conditions: SKMM1 myeloma viability, CellTiter-Glo ATP, 48 h; viability: active compounds read low. In a few lines:
as §3
A general note: ATP-based viability assays read luminescence as a measure of living cells.

Test [18] in a line: Quantitative High-Throughput drug screen in 47 multiple myeloma cell lines against the NCATS MIPE library collection: KMS21BM_JCRB cell viability assay (AID 1918974). Conditions: ATP luminescence, 48 h; viability: at 45.8 µM (top of the series) unless noted. In a few lines: as §2
Test [19] can be described thus: Quantitative High-Throughput drug screen in 47 multiple myeloma cell lines against the NCATS MIPE library collection: KMS28PE_JCRB cell viability assay (AID 1918983). Further: nearly all actives have a fitted effect of over 35% in size. In a few lines: as §3
A short description of test [20]: Quantitative High-Throughput drug screen in 47 multiple myeloma cell lines against the NCATS MIPE library collection: OCIMY7_PLB cell viability assay (AID 1918987). Further: nearly all actives have a fitted effect of over 65% in size. As to conditions: OCI-MY7 myeloma viability, CellTiter-Glo ATP, 48 h; viability (% of DMSO): at 45.8 µM (top of the series). Summed up: as §3

Records with an inconclusive call do not appear. Unmarked numbers belong to inactive results. Calls of active or inactive are those of the source. The call rests on the fitted dose curve; in most records, active means well fitted curve in the direction sought with a large enough effect; inconclusive means small, poorly fitted or top-dose-only effect, or another doubt; inactive means no such curve, though single readings can be large; an effect the other way counts as inactive or inconclusive.
Potency means the concentration at half of the fitted maximal effect.

Consider `COc1ccc(C2Sc3ccccc3N(CCN(C)C)C(=O)C2OC(C)=O)cc1` (stereo unspecified), for which the Potency in test [1] was 2.64 µM (active); in [5], 18.7 µM (active); in test [7], 0.0017 µM (active); in test [10], 10.5 µM (active); in test [12], 16.6 µM (active). Besides, the Potency entry in test [2], in test [3], in test [4], in test [6], in test [8] and in test [9] was “inactive” in each case. Also, the Potency result in [11] is “inactive”.
`Cc1ccc(Nc2cc(-c3cccc(N4C(=O)c5ccccc5C4=O)c3)ncn2)cc1NS(C)(=O)=O`: the Potency in test [1] is 20.9 µM (active); in test [2] it was 26.4 µM (active); in [3] it was 26.4 µM (active); in test [13], 20.9 µM (active); in test [14], 3.32 µM (active); in test [5], 20.9 µM (active). In addition, the Potency was 23.5 µM (active) in test [6]; 18.7 µM (active) in test [8]; 20.9 µM (active) in test [10]; 23.5 µM (active) in test [11]; 23.5 µM (active) in test [12]. In addition, the Potency result in test [4] is “inactive”.
Take `C[C@H]1[C@H](NC(=O)C(=NOC(C)(C)C(=O)O)c2csc(N)n2)C(=O)N1S(=O)(=O)O`: the values for the Potency in test [1], in [3] and in test [5] were 1.48 µM (active), 16.6 µM (active) and 14.8 µM (active), respectively. Also, the Potency entry in test [2], in [15], in [16], in [4], in test [6] and in [7] was “inactive” each time. For the same compound, the Potency entry in [9] and in test [11] was “inactive” throughout. Further, in test [17], the viability was 114%.
For `Oc1ccc(C2CCN(c3ccnc4ccccc34)CC2)cc1O`, the Potency in test [1] is 16.6 µM (active); in test [2], 18.7 µM (active); in test [3] it was 18.7 µM (active); in test [18], 23.5 µM (active); in [15], 18.7 µM (active); in [13], 9.35 µM (active). Besides, the Potency in test [14] was 18.7 µM (active); in test [19], 16.6 µM (active); in test [8], 18.7 µM (active); in test [9], 16.6 µM (active); in [10] it was 14.8 µM (active); in test [11], 16.6 µM (active). Also, the viability in test [17] was 103%.
Take `CN1C[C@H]2c3ccccc3Oc3ccc(Cl)cc3[C@@H]2C1`: the Potency entry in test [1], in test [3], in [14], in [4], in test [5] and in test [6] was “inactive” throughout. Also, the Potency result in test [19] and in test [12] was “inactive” throughout. Further, the Potency in test [10] was 13.2 µM (active).
With `CC[C@@]1(O)C[C@H](O[C@H]2C[C@H](N(C)C)[C@H](O[C@H]3C[C@H](O)[C@H](O[C@H]4CCC(=O)[C@H](C)O4)[C@H](C)O3)[C@H](C)O2)c2c(cc3c(c2O)C(=O)c2c(O)cccc2C3=O)[C@@H]1C(=O)OC`, the Potency in test [1] is 0.148 µM (active); in [3] it was 0.0743 µM (active); in test [15], 0.743 µM (active); in [13] it was 0.296 µM (active); in test [16], 0.296 µM (active); in [14], 0.264 µM (active). Further, the Potency is 1.66 µM (active) in test [4]; 0.187 µM (active) in [5]; 0.209 µM (active) in [6]; 0.418 µM (active) in test [19]; 2.09 µM (active) in [9]; 0.372 µM (active) in [20]. The Potency in [10] is 0.0935 µM (active); in [11] it was 0.833 µM (active); in test [17] it was 0.833 µM (active); in test [12] it was 0.418 µM (active).
`CC(=NNC(=S)N1CCC1)c1ccccn1`: the Potency in [1] is 0.0042 µM (active); in test [2], 0.001 µM (active); in test [4], 0.0074 µM (active); in test [11] it was 0.0037 µM (active); in [17] it was 0.0059 µM (active). In addition, the Potency result in test [20] is “inactive”.
In the case of `CCN(CC)CCOc1ccc(C(=C(Cl)c2ccccc2)c2ccccc2)cc1`, the Potency entry in [1], in [13], in test [4], in test [6], in test [7] and in [19] was “inactive” each time. The Potency entry in test [11] is “inactive”. The Potency in test [18] is 18.7 µM (active); in [12], 16.6 µM (active).
On to `NC1=N[C@@]2(c3cc(NC(=O)c4ccc(F)cn4)ccc3F)COC[C@@H]2CS1`, for which the Potency entry in [1], in test [4] and in test [19] was “inactive” each time. Moreover, the Potency in test [2] was 1.05 µM (active); in test [8], 0.418 µM (active); in test [10], 23.5 µM (active); in [11], 16.6 µM (active). Besides, in test [17], the viability is 111%.
In the case of `O=C1Nc2ccc(Cl)cc2C(C#CC2CC2)(C(F)(F)F)O1` (stereo unspecified), the Potency in test [1] is 23.5 µM (active); in test [3], 20.9 µM (active); in test [15] it was 23.5 µM (active); in test [5], 20.9 µM (active); in test [10], 16.6 µM (active); in test [11], 20.9 µM (active). Also, the Potency in test [12] was 23.5 µM (active).
Take `CC=CC[C@@H](C)C(=O)[C@H]1C(=O)N[C@@H](C(C)C)C(=O)N(C)CC(=O)N(C)[C@@H](CC(C)C)C(=O)N[C@@H](C(C)C)C(=O)N(C)[C@@H](CC(C)C)C(=O)N[C@@H](C)C(=O)N[C@H](C)C(=O)N(C)[C@@H](CC(C)C)C(=O)N(C)[C@@H](CC(C)C)C(=O)N(C)[C@@H](C(C)C)C(=O)N1C`: the Potency was 23.5 µM (active) in test [1]; 1.32 µM (active) in test [3]; 5.26 µM (active) in test [13]; 16.6 µM (active) in test [5]; 16.6 µM (active) in test [20]; 23.5 µM (active) in [10]. For the same compound, the Potency in test [17] was 14.8 µM (active). Further, in test [4], the Potency entry is “inactive”.
Turning to `C[N+]1(C)[C@@H]2CC(OC(=O)[C@H](CO)c3ccccc3)C[C@H]1[C@H]1O[C@@H]12` (stereo partly specified), the Potency result in test [1], in test [3], in test [15], in test [16], in [14] and in test [4] was “inactive” in each case. Also, the Potency entry in test [6], in test [7], in test [19], in [8], in test [9] and in [11] was “inactive” in each case.
On to `CC(C)=CC[C@@H](O)C1=CC(=O)c2c(O)ccc(O)c2C1=O`, for which the Potency is 0.935 µM (active) in test [1]; 14.8 µM (active) in test [3]; 0.418 µM (active) in [15]; 1.05 µM (active) in [13]; 0.418 µM (active) in [16]; 0.264 µM (active) in [14]. Further, the Potency in test [4] was 1.18 µM (active); in test [5] it was 0.662 µM (active); in [6], 0.264 µM (active); in test [19] it was 1.05 µM (active); in test [9] it was 1.05 µM (active); in test [10] it was 0.469 µM (active). The Potency was 16.6 µM (active) in test [11] and 1.05 µM (active) in test [17].
In the case of `Cc1ccc([C@@H]2O[C@H](CO)[C@@H](O)[C@H](O)[C@@H]2O)cc1Cc1ccc(-c2ccc(F)cc2)s1`, the Potency entry in test [1], in [16] and in [19] was “inactive” in each case. Further, the Potency was 20.9 µM (active) in test [2], 18.7 µM (active) in test [6], 23.5 µM (active) in test [9] and 20.9 µM (active) in [11]. In addition, the viability in test [17] was 118%.

For orientation: viability means a read-out of living cells in per cent, often relative to untreated cells.

These data come from PubChem BioAssay (NCATS).
